# Assay outcomes (PubChem)
# Only a selection was taken, and hits are over-represented in it overall.
# Giardia FBPA inh: Giardia lamblia aldolase inhibition | A8B2U2 | purified Giardia FBPA | Potency, µM (series often up to 59.6 µM), inactives show at the highest dose activity, negative = inhibition, hits mostly inhibitors | hit rate 0.71% among 290,000; further: potency means the concentration at half of the fitted maximal effect; on the % scale 0 is the no-effect control and ±100 the full control effect; nearly all actives have a fitted effect of over 55% in size
# Target sequence (A8B2U2 whole entry, looked up): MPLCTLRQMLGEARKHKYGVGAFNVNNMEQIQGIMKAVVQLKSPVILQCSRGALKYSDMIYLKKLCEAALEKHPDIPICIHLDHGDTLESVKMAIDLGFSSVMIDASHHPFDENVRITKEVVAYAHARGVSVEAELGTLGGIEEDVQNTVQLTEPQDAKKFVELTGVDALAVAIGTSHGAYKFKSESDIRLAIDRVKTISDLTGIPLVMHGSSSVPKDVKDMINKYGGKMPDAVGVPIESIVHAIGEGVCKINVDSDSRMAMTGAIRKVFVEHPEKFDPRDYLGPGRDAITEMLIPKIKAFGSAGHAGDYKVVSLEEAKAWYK
#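 40 nM FBPA preincubated 10 min at RT with compound (up to 57.5 uM final), then substrate plus GAPDH/TPI/NAD/arsenate coupling and diaphorase/resazurin added. Fluorescence read after 20 min at RT, 525/598 nm.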
# TbPYK inhibitor: T. brucei pyruvate kinase inhibition; Q57TT1; TbPYK enzyme, Kinase-Glo Plus ATP luminescence, 45 min; Potency, µM (series often up to 76.8 µM), for the others: at the top dose activity, negative = inhibition, actives largely listed as inhibitors; hit rate 0.12% among 410,000; further: potency means the concentration at half of the fitted maximal effect; on the % scale 0 is the no-effect control and ±100 the full control effect; nearly all actives have a fitted effect of over 50% in size
#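 Quantitative HTS: titrated library compounds versus trypanosomal pyruvate kinase in TEA buffer (pH 7.2) containing KCl, MgCl2, BSA and Tween-20. Reactions were initiated with ADP, 130 uM final. Kinase-Glo Plus luminescence was read after 45 min at RT.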
# LmPK inhibitor: inhibitors of Leishmania mexicana pyruvate kinase; purified LmPK, Kinase-Glo ATP luminescence, 1 h; Potency, µM (titrated, usually from 57.5 µM), for the others: top-dose activity change, negative = inhibition, most hits filed as inhibitors; hit rate 0.37% among 290,000; further: potency means the concentration at half of the fitted maximal effect; on the % scale 0 is the no-effect control and ±100 the full control effect
#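 Pyruvate kinase activity monitored as ATP production (luciferase luminescence). Conditions: 0.1 nM enzyme, 0.5 mM PEP, 0.1 mM ADP, 1 h, RT; normalized against uninhibited and no-enzyme wells.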
# Shiga inhibitor: blocks Shiga toxin action in Vero cells. inhibition, % at 38.7 µM. hit rate 9.2% among 290,000. Vero cells, Shiga toxin protein synthesis inhibition reporter. AID 2315; in the data active means inhibition mostly above about 28%, no sharp cut-off; inactive means mostly below about 43%; further: 0% is about no effect
# RE007 growth inh: less growth of the S. pombe RE007 Vpr strain. Potency, µM (titrated, usually from 92.2 µM), for the others: at the highest dose activity change, negative = less growth, actives largely listed as inhibitors. hit rate 0.21% among 360,000. AID 651644. S. pombe RE007 Vpr strain, BacTiter-Glo ATP luminescence, 24 h; active means well fitted falling curve with a large enough effect; inconclusive means small, poorly fitted or top-dose-only effect; inactive means no such curve, though single readings can be large or run the other way; further: potency means the concentration at half of the fitted maximal effect; on the % scale 0 is the no-effect control and ±100 the full control effect; nearly all actives have a fitted effect of over 50% in size
#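 Fission yeast strain RE007, carrying one chromosomally integrated HIV-1 vpr copy, was seeded at OD 0.01 in PMG+AL medium with 23 nL pinned compound. After 24 h at 30 °C and 99% humidity, viability was read by BacTiter-Glo luminescence.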
# CHX counter: counter-screen for Shiga toxin inhibitors: cycloheximide protein synthesis inhibition | cell reporter, cycloheximide protein synthesis inhibition counterscreen | max response, % | hit rate 12% among 300,000; in the data active means max response mostly above about 13%, no sharp cut-off; inactive means mostly below about 14%; further: read at 38.3 µM for the half of the compounds with a filed dose; 0% is about no effect
# Starred values were filed as active, the others as inactive; ? = inconclusive; . = not tested or not shown. Unless noted, the call rests on the fitted dose curve; in most records, active means well fitted curve in the direction sought with a large enough effect; inconclusive means small, poorly fitted or top-dose-only effect, or another doubt; inactive means no such curve, though single readings can be large; an effect the other way counts as inactive or inconclusive.
SMILES,Giardia FBPA inh,TbPYK inhibitor,LmPK inhibitor,Shiga inhibitor,RE007 growth inh,CHX counter
O=C(O)c1cccc(N2C(=O)c3cccc(Oc4ccc(Cl)cc4)c3C2=O)c1,16%,5%,5%,1,-7%,19*
CCOc1ccc(NC(=O)c2ccc(NC(=O)COC(=O)Cc3ccccc3)cc2)cc1,0%,-8%,-3%,50*,-4%,40*
COc1cccc(C(=O)NNC(=O)Cc2cccs2)c1,5%,-3%,0%,-10,-5%,-3
COC(=O)[C@H](COC(C)(C)C)NC(=O)O[C@H]1C(=O)c2ccc(OC)cc2O[C@@H]1c1ccc2c(c1)OCO2,-1%,.,.,.,.,.
O=C(NCc1cccs1)Nc1ccc2c(c1)OCO2,4%,1%,4%,69*,5%,40*
COC(=O)N1CCC2(CCN(Cc3nccs3)CC2)CC1,3%,0%,.,.,.,.
COc1ccccc1NC(=O)Cn1c(SCC(=O)N(C)c2ccccc2)nc2ccccc21,.,1%,.,.,.,.
O=C1C2C3C=CC(C3)C2C(=O)N1CNc1ccc(O)cc1 (stereo unspecified),3.2µM*,.,-3%,-16,.,-3
CC(=O)c1cccc(NC(=O)NCc2cccs2)c1,0%,-10%,-1%,11,5%,1
CCN1CCN(c2ccc(NC(=O)c3cccnc3)cc2Cl)CC1,-3%,2%,1%,16,-6%,11*
Cc1ccc2oc(=O)c3cnn(CC(=O)N4CCN(c5cc(Cl)ccc5C)CC4)c3c2c1,.,-1%,.,.,.,.
Cc1ccc(N2C(=O)N3[C@H](c4ccc(Cl)cc4)[C@@H]4C(=O)N(C5CCCCC5)C(=O)[C@@H]4[C@]3(Cc3ccccc3)C2=O)cc1,2%,1%,-3%,19*,11%,9.7*
Oc1cc[c]([Hg][Cl])cc1,.,1.4µM*,.,.,.,.
O=S(=O)(Nc1ccc2c(c1)oc1ccccc12)N1CCCC1,-6%,-1%,3%,22,-20%,20*
CC(NC(=O)c1cccnc1)C(=O)O (stereo unspecified),4%,0%,-5%,0,-14%,2
Cc1ccc(-n2c(-c3ccc(Cl)cc3Cl)n[nH]c2=S)cc1,16%,?,?,-7,2%,-5
O=C(Nc1ccc(N2CCCCC2)c(S(=O)(=O)Nc2ccccc2Cl)c1)c1cccnc1,.,-8%,.,.,-4%,.
CNC(=O)/C(C#N)=C/c1cccc(Oc2ccccc2)c1,-7%,1%,2%,64*,18µM*,42*
CCOC(=O)c1sc(NC(=O)c2ccccc2OCC)nc1C,0%,-3%,3%,69,1%,36*
Cc1ccc2scc(N3CCCCC3)c(=O)c2c1,.,-2%,.,.,.,.
COc1ccccc1CNc1nc(C)c(C(C)=O)s1,-12%,-6%,-6%,61*,-18%,43*
CCOc1ccc(NC(=O)c2ccncc2)cc1,0%,-1%,-11%,5,4%,17*
O=C(CCC1N=C2c3ccccc3N=C(SCc3ccccc3Cl)N2C1=O)NCCc1ccccc1 (stereo unspecified),.,3%,.,.,.,.
Cc1cc(NC(=O)c2ccccc2[N+](=O)[O-])ccc1Br,-10%,1%,-4%,134*,-14%,50*
Cc1cccc(C)c1NC(=O)C1=C(O)c2ccccc2N(C)S1(=O)=O,11%,-2%,0%,-2,-13%,2
SMILES,Giardia FBPA inh,TbPYK inhibitor,LmPK inhibitor,Shiga inhibitor,RE007 growth inh,CHX counter
CCCn1c2ccccc2c2cnn(CC(=O)NCCc3ccc(OCC)c(OCC)c3)c(=O)c21,.,0%,.,.,.,.
CCn1ncc(Cl)c1C(=O)NC(=S)Nc1c(C)cc(C)cc1[N+](=O)[O-],?,-1%,2%,-14,?,-4
COc1cc(/C=N/NC(=O)c2ccccn2)ccc1OC(=O)c1ccc(Br)cc1,10%,-6%,-4%,41,-12%,25*
COc1ccc(CNC(=O)Cc2cccs2)cc1OC,0%,2%,-2%,54,2%,28*
O=C(COc1cccc(NC(=O)c2ccccc2)c1)c1ccccc1,7%,3%,-2%,32,1%,2
CC(C)c1cccc2c([Si](C)(C)C)c3c(nc12)-c1cccc(=O)n1C3,-5%,.,.,.,.,.
Cc1nc(Nc2ccccc2)sc1C(=O)c1ccccc1,1%,0%,4%,58*,-27%,47*
